# Only some compounds are listed: those with a hit (about 1.6% of all), similar ones and a draw of the others.
# KCNQ2 inh: KCNQ2 (rat) channel inhibition; O88943; CHO-K1 KCNQ2, FluxOR thallium flux, 20 min; stronger effect = lower value; B-score at 10 µM; 310,000 tested, 1.1% active; AID 2156;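 active means fluorescence ratio B-score at most minus 3 library SDs, with starting brightness B-score within 2 library SDs, cut at about -5.5 in these data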
# Target sequence (O88943 whole entry, looked up): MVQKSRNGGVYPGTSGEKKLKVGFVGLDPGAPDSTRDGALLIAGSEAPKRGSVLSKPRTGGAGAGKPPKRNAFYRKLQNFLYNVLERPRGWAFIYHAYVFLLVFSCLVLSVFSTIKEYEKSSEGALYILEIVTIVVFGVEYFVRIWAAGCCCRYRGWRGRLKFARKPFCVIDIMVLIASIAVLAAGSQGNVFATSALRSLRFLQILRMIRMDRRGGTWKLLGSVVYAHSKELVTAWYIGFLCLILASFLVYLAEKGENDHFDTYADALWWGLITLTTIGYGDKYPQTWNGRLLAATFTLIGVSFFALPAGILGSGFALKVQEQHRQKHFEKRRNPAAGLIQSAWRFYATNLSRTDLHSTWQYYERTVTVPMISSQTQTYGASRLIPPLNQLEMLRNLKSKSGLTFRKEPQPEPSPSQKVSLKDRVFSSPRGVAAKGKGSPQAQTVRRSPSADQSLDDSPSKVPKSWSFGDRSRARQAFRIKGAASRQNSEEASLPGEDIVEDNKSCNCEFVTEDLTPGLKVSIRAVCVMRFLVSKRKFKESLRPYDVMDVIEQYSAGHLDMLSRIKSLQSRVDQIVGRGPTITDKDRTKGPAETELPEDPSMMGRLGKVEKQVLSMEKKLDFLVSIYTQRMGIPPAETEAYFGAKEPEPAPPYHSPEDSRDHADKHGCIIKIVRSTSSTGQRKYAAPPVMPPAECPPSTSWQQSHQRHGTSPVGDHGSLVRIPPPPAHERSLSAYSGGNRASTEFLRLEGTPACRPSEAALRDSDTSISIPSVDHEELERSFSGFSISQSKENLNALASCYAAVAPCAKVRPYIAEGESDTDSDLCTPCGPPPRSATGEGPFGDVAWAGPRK
# KCNQ2 pot: enhances the rat KCNQ2 potassium channel. CHO-K1 KCNQ2, FluxOR thallium flux fluorescence; stronger effect = higher value. B-score at 10 µM. 310,000 tested, 0.54% active. AID 2239;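 active means fluorescence ratio B-score at least 3 SD of library B-scores, with initial fluorescence B-score within 3 of them, cut at about 5.3 in these data; same plate scores as AID 2156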;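 further: B-score of peak minus minimum over baseline fluorescence ratio after K+ and Tl+ stimulus; positive B-score means potentiation of KCNQ2 with more thallium influx and brighter signal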
# KCNQ2 block conf: rat KCNQ2 channel inhibition, confirmatory screen; activity change, negative = inhibition, % at 10 µM; KCNQ2-expressing cells, thallium flux; stronger effect = lower value; shares compounds with KCNQ2 inh; 1,000 tested, 57% active;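 further: 0% = vehicle wells and values are ratio percent relative to vehicle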
# KCNQ1 spec: KCNQ2 inhibitor that also affects human KCNQ1 channel | activity change, negative = inhibition, % at 10 µM | AID 493026 | shares compounds with KCNQ2 inh | 1,000 tested, 15% active | KCNQ1-expressing cells, FluxOR thallium flux fluorescence; stronger effect = lower value;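 active means activity change at least 3 SD of negative controls below their mean in both duplicate wells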;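 further: CHO cells stably transfected with KCNQ1 and depolarized by potassium stimulus; peak minus minimum fluorescence over baseline after thallium addition; 0% = vehicle negative control and -100% = blank without thallium stimulus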
# CHO Tl ctr: counter-screen for KCNQ2 inhibitors: effect in parental CHO cells; shares compounds with KCNQ2 inh; thallium flux counter-screen; stronger effect = lower value; activity change, % at 10 µM; 1,000 tested, 14% active; AID 493029;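 further: 0% = vehicle negative controls with stimulus buffer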
# KCNQ2 inh confirm: rat KCNQ2 inhibition confirmed by electrophysiology; shares compounds with KCNQ2 inh; KCNQ2-expressing cells, automated patch clamp current; calls only at 10 µM; 550 tested, 49% active
# * marks the source's active call; other numbers are inactive results; i = inactive; · = no result given; + = active, no number. Unless noted, how the calls were made is not given here.
SMILES,KCNQ2 inh,KCNQ2 pot,KCNQ2 block conf,KCNQ1 spec,CHO Tl ctr,others
CCOC(=O)c1ccc(Nc2sc(C(=O)c3cccc([N+](=O)[O-])c3)c(N)c2C#N)cc1,i,·,·,·,·,
Cc1ccc(Nc2nc(CSc3nnnn3-c3ccccc3)cs2)cc1,i,·,·,·,·,
CCn1c(=O)c([N+](=O)[O-])c(NCCCn2ccnc2)c2ccccc21,i,·,·,·,·,
COc1cccc(-c2nc(-c3ccc4c(c3)-c3ccccc3S4(=O)=O)c(-c3ccccc3)[nH]2)c1OC,-8.88*,-8.88,-26.0%*,i,i,KCNQ2 inh confirm=i
O=C(CNS(=O)(=O)c1ccc(Br)cc1)NCc1cccnc1,i,0.03,·,·,·,
Cc1cccc(OCC(=O)OCC(=O)N2CCN(C(=O)c3ccco3)CC2)c1C,i,1.53,·,·,·,
CC(C)NC(=O)Cn1cc(C(=O)C2CC2)c2ccccc21,i,1.04,·,·,·,
COc1ccc(-c2nc3cc(C)ccn3c2NCc2ccc3c(c2)OCO3)cc1,i,·,·,·,·,
CC1CCCCN1C(=O)C1CCN(c2nc(-c3ccccc3)nc3c2CCC3)CC1 (centres undefined),i,·,·,·,·,
COc1cc(-c2nc3ccc(C)cn3c2NCc2ccccc2)ccc1SC1CCCCC1,i,·,·,·,·,
COc1ccc2[nH]c3c(NCCC4=CCCCC4)ncnc3c2c1,-9.09*,-9.09,i,i,i,
C=CCNC(=O)C(C)N1c2cccc3cccc(c23)S1(=O)=O (centres undefined),i,0.35,·,·,·,
CC(C)c1nc(N2CCN(C(=O)c3ccco3)CC2)c2c3c(sc2n1)CCCC3,-8.69*,-8.69,i,i,i,
CCOc1ccc(OCC)c(NC(=O)CN2CCN(c3cccc(C)c3)CC2)c1,i,1.91,·,·,·,
COc1ccc(-c2nc(CN(C)C(C)c3ccon3)c(C)o2)c(C)c1C (centres undefined),i,·,·,·,·,
O=C(CSC1=NCCS1)NC(c1ccccc1)c1ccccc1,-8.25*,-8.25,-42.0%*,-34.5%*,-32.0%*,KCNQ2 inh confirm=+
C=CCNC(=S)NNC(=O)c1ccc([N+](=O)[O-])cc1,i,·,·,·,·,
CN(C(=S)Nc1ccc(F)cc1)C(c1ccccc1)c1ccccc1,i,·,·,·,·,
CC(C)(C)OC(=O)N1CCCC1C(=O)NCCc1ccccc1 (centres undefined),i,0.63,·,·,·,
CCOC(=O)C(=CNc1nc(-c2ccc3ccccc3c2)cs1)C(=O)OCC,i,·,·,·,·,
COc1ccccc1CNC(=O)CSc1ccc(Br)cc1,i,·,·,·,·,
O=C(CSc1nc2ccccc2c(=O)n1Cc1ccco1)NCc1ccco1,i,1.15,·,·,·,
Cc1ccc(NC(=S)N(C)C(c2ccccc2)c2ccccc2)cc1C,-8.36*,-8.36,-25.0%*,i,i,KCNQ2 inh confirm=i
CC(=O)c1ccc(NC(=O)c2ccc3nc(-c4ccco4)c(-c4ccco4)nc3c2)cc1,i,·,·,·,·,
O=C(CSc1cn[nH]n1)Nc1ccccc1C(=O)O,i,·,·,·,·,
SMILES,KCNQ2 inh,KCNQ2 pot,KCNQ2 block conf,KCNQ1 spec,CHO Tl ctr,others
C=CCn1c(Sc2ncc([N+](=O)[O-])s2)n[nH]c1=O,-9.8*,-9.8,-40.5%*,i,i,KCNQ2 inh confirm=i
CCOC(=O)c1c(C)n(-c2ccc(C)cc2)c2ccc(OCC(O)CNCCCO)cc12 (centres undefined),-10.9*,-10.9,i,i,i,
CCn1nc([N+](=O)[O-])c2c(-c3nc4ccccc4o3)c(N)n(CCCOC)c2c1=O,i,2.65,·,·,·,
COc1ccc(N/N=C(\C=N\O)C(=O)c2ccc(OC)cc2)cc1,i,·,·,·,·,
CN(Cc1ccccc1)C(=S)NC(=O)c1cccs1,i,2.16,·,·,·,
CCc1ccc2c(CN3CCN(Cc4ccccc4)CC3)cc(=O)oc2c1,i,·,·,·,·,
Cc1[nH]n(-c2ccccc2)c(=O)c1C(c1ccccc1[N+](=O)[O-])C(C#N)C#N (centres undefined),i,·,·,·,·,
COc1ccc(N(C)C(=O)c2cc3c(Cl)nc4ccccc4c3s2)cc1,-9.52*,-9.52,-39.0%*,-40.0%*,-37.0%*,KCNQ2 inh confirm=+
COc1cccc(NC(=O)CN(C)C(=O)/C=C/c2cn(-c3ccccc3)nc2-c2ccc(C)cc2)c1,-9.05*,-9.05,-22.5%*,i,i,KCNQ2 inh confirm=i
CN(c1ccccc1)S(=O)(=O)c1cccc(NC(=O)c2ccc3ncsc3c2)c1,-7.42*,-7.42,i,i,i,
CC(=O)c1cccc(NC(=O)c2cc(-c3ccco3)nc3ccccc23)c1,i,·,·,·,·,
COc1ccc(CN(CCC(c2ccccc2)c2ccco2)C(=O)c2ccco2)cc1 (centres undefined),-6.72*,-6.72,-38.0%*,-43.0%*,-35.5%*,KCNQ2 inh confirm=i
Cc1cccc(NC(=O)c2sc3ncn(CC(=O)N4CCN(c5ccccn5)CC4)c(=O)c3c2C)c1,i,·,·,·,·,
Cc1ccc(C)c(NC(=O)c2sc(Cl)nc2-c2ccccc2)c1,-8.02*,-8.02,i,i,i,
COc1ccccc1NC(=O)c1cc(-c2ccc(C)o2)nc2ccccc12,-8.09*,-8.09,-34.0%*,i,i,KCNQ2 inh confirm=+
COc1cccc(-c2nc(CS(=O)(=O)CC(=O)NC3CCCc4ccccc43)c(C)o2)c1 (centres undefined),-10*,-10,-32.0%*,i,i,KCNQ2 inh confirm=+
O=C1CC(c2ccco2)Cc2nc(N3CCc4ccccc4C3)ncc21 (centres undefined),-10.3*,-10.3,-27.0%*,i,i,KCNQ2 inh confirm=i
O=C(COC(=O)CNC(=O)c1ccc(Cl)cc1)Nc1cccc(S(=O)(=O)N2CCCC2)c1,i,·,·,·,·,
CCOC(=O)/C(=N\Nc1cc(C(F)(F)F)ccc1Cl)N(CC)CC,-8.91*,-8.91,i,i,i,
CCN(CC)CCNC(=O)c1ccc(Sc2ccc(C)cc2)c(NC(C)=O)c1,i,0.35,·,·,·,
COc1ccccc1CC(=O)NNC(=O)CN(C)S(=O)(=O)c1ccc(Cl)cc1,i,2,·,·,·,
CC1(C)SC2c3ccccc3C(=O)N2[C@@H]1C(=O)NC1CC1 (some centres undefined),i,·,·,·,·,
Cc1ccc(C(=O)CSc2nnc(COc3ccc(C#N)cc3)n2-c2ccccc2)cc1,i,0.91,·,·,·,
COc1cccc(NC(=O)COC(=O)Cc2ccc(Cl)cc2)c1,i,0.88,·,·,·,
CCN(CC(=O)Nc1cc(S(=O)(=O)N2CCOCC2)ccc1C)Cc1ccccc1,i,0.35,·,·,·,
SMILES,KCNQ2 inh,KCNQ2 pot,KCNQ2 block conf,KCNQ1 spec,CHO Tl ctr,others
COc1ccccc1NC(=O)C(C)OC(=O)C1CCC(C(C)(C)C)CC1 (centres undefined),-8.42*,-8.42,-31.0%*,i,i,KCNQ2 inh confirm=i
Cc1ccccc1NC(=O)c1sc(Cl)nc1-c1ccccc1,-8.66*,-8.66,i,i,i,
O=C(NCCn1cc(SCc2ccc(F)cc2)c2ccccc21)c1ccccc1F,-9.09*,-9.09,i,i,i,
CC(C)NC(=O)C(c1ccc(F)cc1)N(Cc1ccco1)C(=O)CCC(=O)Nc1ccccn1 (centres undefined),i,0.52,·,·,·,
COc1ccc(NC(=O)C(=O)NNC(=O)c2cccs2)cc1,i,3.28,·,·,·,
Cc1ccc(C)c(NC(=S)NNC(=O)c2sccc2C)c1,i,1.65,·,·,·,
CCc1nn(CCCC(=O)NCc2cc(Br)ccc2OC)c(=O)c2cc3occc3n12,i,·,·,·,·,
CSc1cccc(NC(=O)N2CCN(C)CC2)c1,i,0.01,·,·,·,
Cc1cccc(C)c1OCc1cc(C(=O)N2CCCCCCC2)no1,-6.55*,-6.55,·,·,·,

# Assay outcomes as filed in PubChem.
